# Experimental data reported in ChEMBL document CHEMBL4513216, “Probing the Open Global Health Chemical Diversity Library for Multistage-Active Starting Points for Next-Generation Antimalarials” (ACS Infect Dis, 2020).
# The whole screen tested about 69,000 compounds, of which about 8,600 (12%) showed an effect of 50% or more. The full list was thinned out, with strong results kept by preference.
# Tested on: Plasmodium berghei
# Test: Screen against P. berghei liver stage (PbLuc), transformed with Luciferase, at 10uM
# Assay type: functional, HepG2
# Conditions: tested at 10 uM
row,SMILES,INHIBITION [%]
1,CCN1C(=O)C2(CCOCC2)c2cc(NC(=O)COC)ccc21,-19.8
2,Cc1cnn(C2CCCN(C(=O)CCc3cscn3)C2)c1 (configuration not stated),33.7
3,CC(C)C(C(=O)N1CCN(Cc2ccccn2)CC1)n1cncn1 (configuration not stated),-24.5
4,COCC(=O)NCc1cccc(Br)c1,3.81
5,COCC1CN(C(=O)c2cccs2)Cc2nccn2C1 (configuration not stated),67.5
6,Cc1nnsc1CNC(=O)CSCc1ccccc1Cl,10.8
7,CCc1n[nH]c(C2CN(C(=O)c3cnc(C)nc3CC)CCO2)n1 (configuration not stated),-49.5
8,Cc1c(C(C)NC2CCN(C(C)C)CC2)cnn1-c1ccc(F)cc1F (configuration not stated),46.9
9,Cc1ccc(CN2C[C@@H]3COC[C@H](C(=O)N4CCCCO4)[C@@H]3C2)o1,14.8
10,Cc1cnn(CC2CN(Cc3nc4ccccc4n3C)CCO2)c1 (configuration not stated),-43.6
11,COCc1cc(N(C)Cc2cnccn2)nc(C(C)(C)C)n1,62
12,CCOC(=O)C1CCCN(c2nccc(-n3nc(C)cc3C)n2)C1 (configuration not stated),1.74
13,Cc1n[nH]c(C2CN(C(=O)CCCn3cccn3)CCO2)n1 (configuration not stated),-22.1
14,Cc1ccoc1C(=O)N1CC[C@H]2[C@H](C[C@@H](CN3CCCC3)N2C)C1,47.4
15,Cc1ccnc(NCc2ccccc2N2CCOCC2)n1,46.3
16,Cc1cnn(CC2CCCN2Cc2cc(C)on2)c1 (configuration not stated),4.585
17,COc1ccccc1-c1noc(CNc2ccc(F)cc2OCCO)n1,13.7
18,NC(=O)c1ccccc1-n1cc(-c2cccc(C(=O)O)c2)cn1,71.5
19,CN1CCC2(CCN(c3ncc(F)cn3)CC2)C1=O,30.5
20,CCCn1nccc1NC(=O)CN1CCc2cnc(CC)nc2C1,23.6
21,Cn1cnc(-c2nc(C(=O)NCC3CCCO3)c3ccccn23)c1 (configuration not stated),4.08
22,Cc1nc(CN2C[C@@H]3CN(C(=O)C4(C#N)CC4)C[C@@H]3C2=O)cs1,-20.2
23,O=C(C1CCOC1)N1C[C@H]2CN(Cc3cccc(F)c3)C(=O)[C@H]2C1 (some centres not stated),34.9

row,SMILES,INHIBITION [%]
1,Cc1ccc(-c2nnc(SCC(=O)O)n2-c2ccccc2)cc1,5.11
2,Cc1nc(NC2CCCC2)cc(C2CCN2C(=O)c2cnn(C)c2)n1 (configuration not stated),0.301
3,COc1c(CNC2CCc3c(F)cccc32)c(C)nn1C (configuration not stated),-16
4,CCOCC(=O)N1Cc2[nH]nc(COCC3CC3)c2C1,2.4
5,c1cnc(N2CCC(c3cc4cccnc4[nH]3)CC2)nc1,23.2
6,COCCC(=O)NCC1COc2cc(OC)ccc2C1 (configuration not stated),72.7
7,Cc1ccc(-c2cc(N)c(=O)n(CC(=O)NCC3CCCCC3)n2)s1,39.2
8,CCN1CCC(N2CCC(C(=O)N(C)C)CC2)CC1,15.6
9,Cc1nn(C)c2c(NCc3ccccn3)nc(C(C)C)nc12,33.7
10,CCS(=O)(=O)N1CCC2(CC1)CN(c1cncnc1)C(=O)CO2,14.1
11,Cc1occc(=O)c1OCc1noc(C(=O)NCC(C)C)n1,26.9
12,Cc1nn(C)c2nc(N3CCC(C(O)Cc4ccccc4)CC3)sc12 (configuration not stated),75.1
13,Cc1cc(NCc2ccccc2)nc2[nH]nc(N)c12,-0.232
14,C[S+]([O-])CCNC(=O)N1CCSC(C)(C)C1 (configuration not stated),25.4
15,COCCN(C)C[C@H]1C[C@H](CO)CN(C(=O)c2ccn(C)c(=O)c2)C1,11.7
16,CC(=O)N1CCCN(CCCc2ccccc2)CC1,15.2
17,CCCSc1nn(CCN(C)C)c2nc3sc(C)c(CC)c3c(=O)n12,88.1
18,c1cnc(N2CCOC3(CCN(CC4CCOC4)CC3)C2)nc1 (configuration not stated),8.64
19,CN1CCCCC[C@@H]2[C@@H]1[C@H](c1ccccc1)CN2C(=O)c1ccccn1,-37
20,CN(Cc1ccccc1)C(=O)CCNS(=O)(=O)c1cccnc1,-17.6
21,CC(NC(=O)NCC(F)(F)F)c1nncn1C (configuration not stated),11.5
22,Cc1cc(N2CCC(c3ncc[nH]3)CC2)c2ccccc2n1,41.6
23,CCN(CC)c1ccc(CNC(=O)N2CCC(C#N)CC2)cc1,2.91

row,SMILES,INHIBITION [%]
1,CC(NC1(CNC(=O)NC2CC2)CCOCC1)c1ccccc1 (configuration not stated),43.1
2,CCCNC(=O)C(C)NC(=O)Nc1ccccc1SC(F)F (configuration not stated),41.5
3,COC(=O)CNC(=O)c1sc(-c2ccc(Cl)s2)nc1C,-58
4,O=C(Cn1ncc2c(c1=O)CCCCC2)Nc1cccc2[nH]ccc12,36.1
5,COCCCN1CCC(N(Cc2noc(C)n2)C(C)=O)C1 (configuration not stated),16.9
6,CC1CCN(CCNC(=O)C(C)n2cncn2)CC1 (configuration not stated),22.3
7,CC(CN1CCOCC1)NC(=O)NCc1ccoc1 (configuration not stated),-7.36
8,Cn1cc(CN2CCCC3(CCCN3S(C)(=O)=O)C2)cn1 (configuration not stated),-3.41
9,CC(C)CN1CCCC1c1ccc(C(=O)Nc2cccnc2)s1 (configuration not stated),89.6
10,Nc1nc2c(c(NC(Cn3cccn3)c3ccccc3)n1)CCNCC2 (configuration not stated),75.5
11,COc1ccc(C(=O)NC2CC2)c(OC2CCN(C3CCC3)CC2)c1,29.4
12,COc1cccc(CN2CCc3nc4ccsc4c(=O)n3CC2)c1,54.4
13,Cc1nn(C)c(C)c1C(=O)NCc1cc(N(C)C)nc2ccccc12,-21.1
14,COC(=O)c1ccc(OCCn2cnc(C#N)n2)cc1,7.18
15,CCNC(=O)c1cc(OC)c2cc(F)cc(C)c2n1,-8.41
16,O=C(NCC1CC1)c1nc(COc2ccc3c(c2)OCO3)no1,-12.6
17,O=C1CC(c2ccsc2)c2snc(C(=O)O)c2N1 (configuration not stated),72.6
18,COc1cccc(Nc2nc(C3CCNCC3)c3sc(C)c(C)n23)c1,23.12
19,CCc1nnsc1C(=O)N1CCOC(c2nc(C)n[nH]2)C1 (configuration not stated),51.3
20,Cc1cc2nc(SCC(=O)N3CCOCC3)n(CCC(C)C)c(=O)c2[nH]1,45.8
21,CCCNC(=O)CN1CCOC(CC)C1 (configuration not stated),61.3
